Compound activity: PubChem BioAssay, National Center for Advancing Translational Sciences (NCATS)
G9a inh: inhibitors of human histone lysine methyltransferase G9a. G9a H3K9 monomethylation, AlphaScreen, 2 h. Potency, µM (top dose mostly 102 µM), inactives show at the top dose activity, negative = inhibition, most hits filed as inhibitors. 350,000 compounds, 8.8% hits. AID 504332; also: % is scaled to controls: 0 for no effect and ±100 for the full control effect; nearly all actives have a fitted effect of over 75% in size
Target sequence (Q96KQ7 913-1193 limits assumed): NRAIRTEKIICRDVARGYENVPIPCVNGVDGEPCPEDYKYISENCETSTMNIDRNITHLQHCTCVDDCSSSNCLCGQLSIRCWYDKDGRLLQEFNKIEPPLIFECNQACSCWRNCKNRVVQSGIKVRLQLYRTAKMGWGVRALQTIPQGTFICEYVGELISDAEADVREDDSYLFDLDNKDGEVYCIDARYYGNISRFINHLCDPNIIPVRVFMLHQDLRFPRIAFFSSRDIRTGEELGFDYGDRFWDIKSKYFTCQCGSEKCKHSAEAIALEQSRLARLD
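Methyltransferase reactions run at room temperature for 2 h (20 nM enzyme, 500 nM biotin-H3K9 peptide, 20 uM SAM) after a 15 min compound preincubation; product detected by AlphaScreen beads and anti-H3K9me1 antibody.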
JMJD2A Tudor inh: inhibitors of human JMJD2A Tudor domain; AlphaScreen JMJD2A-Tudor / H3K4me3 peptide binding; 390,000 compounds, 4.4% hits; Potency, µM (highest dose often 114 µM), for inactives: top-dose activity change, negative = inhibition, hits mostly inhibitors; O75164; also: % is scaled to controls: 0 for no effect and ±100 for the full control effect; nearly all actives have a fitted effect of over 50% in size
GLS inhibitor: blocks human kidney-isoform glutaminase activity | O94925 | GLS enzymatic activity, qHTS titration | Potency, µM (titrated, usually from 45.5 µM), for the others: top-dose activity change, negative = inhibition, hits mostly inhibitors | 410,000 compounds, 0.21% hits | AID 624170; also: % is scaled to controls: 0 for no effect and ±100 for the full control effect
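Two-point fluorescence kinetic (t0, 30 min RT) for hKGA; glutamate detected via glutamate oxidase–HRP–Amplex Red. Substrate: 1 mM L-glutamine solution; buffer 45 mM KH2PO4, pH 8.2.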
HP1b chromo inh: blocks HP1-beta chromodomain binding to methylated histone tails | AlphaScreen HP1-beta / biotin-H3K9me3 peptide binding | AID 540317 | Potency, µM (doses to about 114 µM), inactives show at the highest dose activity change, negative = inhibition, actives largely listed as inhibitors | 390,000 compounds, 0.56% hits; also: nearly all actives have a fitted effect of over 70% in size
Target sequence (P83916 whole entry, looked up): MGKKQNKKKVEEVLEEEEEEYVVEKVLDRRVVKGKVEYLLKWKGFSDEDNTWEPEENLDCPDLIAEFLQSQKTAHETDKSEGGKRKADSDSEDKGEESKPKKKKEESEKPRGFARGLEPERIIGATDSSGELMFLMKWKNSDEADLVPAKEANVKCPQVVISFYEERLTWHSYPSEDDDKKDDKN
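Compound inhibition of the preformed complex between 50 nM HP1-beta and 50 nM biotinylated H3K9me3 peptide was read by AlphaScreen. Buffer was PBS pH 7.4 with 0.01% Tween-20. Incubations ran 30 min at room temperature, with 10 ug/mL donor/acceptor beads.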
BAZ2B block: BAZ2B (human) inhibition. AID 504333. 360,000 compounds, 4.4% hits. Potency, µM (top dose mostly 114 µM), without a hit: top-dose activity change, negative = inhibition, actives largely listed as inhibitors. Q9UIF8. AlphaScreen BAZ2B-H3K14Ac peptide displacement; also: % is scaled to controls: 0 for no effect and ±100 for the full control effect; nearly all actives have a fitted effect of over 60% in size
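Complex of BAZ2B and biotin-H3K14Ac (50 nM apiece) forms over 30 min at RT, then faces library compounds up to 110 uM for another 30 min; AlphaScreen beads added, 20 min dark incubation, luminescence read.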
* marks the source's active call; other numbers are inactive results; ? = inconclusive; . = no result shown; ! = not active in a repeat; [ ] = dose if it differs, or a comment. In the library only some 10% were active in any assay of this set; here they are far more common. Calls follow the shape of the dose curve; as a rule, active = well fitted curve in the direction sought with a large enough effect; inconclusive = small, poorly fitted or top-dose-only effect, or another doubt; inactive = no such curve, though single readings can be large; an effect the other way counts as inactive or inconclusive. Potency is read from the fitted curve at half-maximal effect.

SMILES	G9a inh	JMJD2A Tudor inh	GLS inhibitor	HP1b chromo inh	BAZ2B block
COc1cc(-c2nc3ccc(C)cn3c2Nc2ccc3c(c2)OCCO3)ccc1O	22µM*	?	13µM*	50µM*	14µM*
O=C(CC(c1ccccc1)c1ccccc1)Nc1ccc(Cl)cn1	-5%[59 µM]	6%	6%	47%	-2%
CCOC(=O)C1=C(c2ccccc2)NC(SCC(=O)Nc2ccc(C)cc2)=C(C#N)C1c1ccco1 (stereo not given)	-6%[59 µM]	-23%	8%	25%	-2%
COCCN(C(=O)COC(=O)c1ccc(C=O)cc1)c1c(N)n(Cc2ccccc2)c(=O)[nH]c1=O	19%	-1%	-2%	25%	-11%
COc1cc(CNCc2ccccc2)cc(Cl)c1OC	?	3%	3%	32%	-19%
CC(=O)c1cc(O)c2ccccc2c1O	3.2µM*	56µM*	6%	?	45µM*
Cc1cc(Cl)ccc1NC(=O)CCCN1C(=O)CCC1=O	6%	-12%	1%	5%	-3%
CC(C)Nc1nnc(SCc2cc(=O)n3ccsc3n2)s1	-3%	-24%	-8%	32%	.
O=C(Nc1ccc(C(=O)O)cc1)/C(=C\C=C\c1ccccc1)NC(=O)c1cccc(Br)c1	40µM*	-33%	-1%	7%	56µM*
Cc1ccc2nc(-c3ccccn3)[nH]c2c1	?	-24%	-3%	42%	-6%
C=CCc1ccccc1OCC(=O)O	-16%[59 µM]	-18%	-3%	5%	-5%
COc1ccc(C2=NN(C(=O)c3cccs3)C(O)(C(F)(F)F)C2)cc1 (stereo not given)	-27%	1%	3%	49%	13%
Clc1cccc(CSc2nnc([C@@H]3CCCN3)o2)c1	16%[0.501 µM]	-19%[57.1 µM]	1%	63%	79µM*
COc1ccc(C(C#N)N2N=C(C)CC2c2ccccc2)cc1 (stereo not given)	45µM*	-4%	-9%	32%	-3%
COc1ccc(Cc2c(O)nc(SCC(=O)NC34CC5CC(CC(C5)C3)C4)[nH]c2=O)cc1	45µM*	-17%	3%	30%	?
COc1ccc(CCNC(=S)N(C)C)cc1OC	4%	0%	7%	26%	-1%
O=C(NN1CCOCC1)c1ccco1	-6%[12.7 µM]	-8%	-1%	76%	-2%
CN1CCN(CC(=O)N2c3ccccc3C(=O)Nc3cccnc32)CC1	30µM*!	.	-10%	.	11%
Cc1ccc(NS(=O)(=O)c2cccc(C(=O)NC3CCN(Cc4ccccc4)CC3)c2)cc1	.	-26%	8%	-4%	.
FC(F)(F)c1cccc(N2CCCCC2)c1	.	.	-8%	.	.
NC(=S)N/N=C/c1c(O)ccc2ccccc12	.	56µM*	23%	43%	2.5µM*
COC(=O)c1cc(CN2C(=O)c3ccccc3C2=O)c(O)c([N+](=O)[O-])c1	6%	-6%	0%	49%	56µM*
CN1CCN(c2nc3ccccc3nc2C(C#N)C(=O)OC2CCCCC2)CC1 (stereo not given)	?	-34%	-4%	-7%	56µM*
CCOc1cc(N2CCOCC2)c(OCC)cc1NC(=O)c1nn(CC)c(=O)c2ccccc12	?	50µM*	11%	-40%	50µM*
CCC1Sc2ccc(S(=O)(=O)CCC(=O)Nc3cccc(Br)c3)cc2NC1=O (stereo not given)	-6%[59 µM]	25µM*	0%	?	?
SMILES	G9a inh	JMJD2A Tudor inh	GLS inhibitor	HP1b chromo inh	BAZ2B block
Cc1ncc(N=Nc2ccc(F)cc2)c(-c2ccc(Cl)cc2)n1	2%[59 µM]	-25%	5%	-7%	-28%
CC1(C(=O)NS(=O)(=O)c2ccc(F)cc2F)CCN1C(=O)c1ccco1 (stereo not given)	.	.	-3%	.	.
CC1=Nn2c(nnc2-c2ccccc2F)SC1	-45%[12.7 µM]	-16%	3%	23%	2%
CCC(=O)Nc1ccc(S(=O)(=O)NCc2ccco2)cc1	45µM*	-12%	4%	20%	-22%
O=[N+]([O-])c1nn(-c2ccc3c(c2)OCCO3)n(O)c1=Nc1ccccc1	?	45µM*	2%	-34%	40µM*
CSCCOC(=O)C1=C(C)Nc2ccc(C)cc2S1	25µM*	79µM*	8%	-67%	45µM*
CC(C)OCCCNC(=O)C(NS(=O)(=O)c1ccc2c(c1)c(=O)n(C)c(=O)n2C)c1ccccc1 (stereo not given)	14µM*	.	.	.	-4%
CCN(CC)C(=O)c1ccccc1NC(=O)c1ccccc1SC	.	2%	7%	15%	5%
CCN1CCN(C(=S)NC(=O)c2cccs2)CC1	50µM*	8.9µM*	-6%	-17%	?
CCCCNc1ncnc2oc(-c3ccco3)c(-c3ccco3)c12	.	50µM*	.	?	.
CN(C)CCOCCOc1ccccc1-c1ccccc1	-34%[0.501 µM]	2.8µM*	-1%	?	20µM*
COc1ccc(NN=Nc2nc3c([nH]2)c(=O)n(C)c(=O)n3C)cc1	.	8.9µM*	34%	4.5µM*	56µM*
COc1ccc(OC)c(C(=O)CSc2nc3ncccc3[nH]2)c1	50µM*	4%[57.1 µM]	10%	10%	-33%
Cc1ccc(-c2nc3sccn3c2Nc2ccccc2C)cc1	13µM*	45µM*	1%	?	7.1µM*
Cc1ccccc1CNC(=O)c1ccc2c(c1)c(C)c(C)n2C	?	?	4%	-20%	40µM*
COC(=O)CSc1nnc([C@H](Cc2ccccc2)NC(=O)OC(C)(C)C)o1	18%	13%	1%	26%	2%
Cc1ccc(C)c(/C(O)=C2/C(=O)C(=O)N(CCN3CCOCC3)C2c2ccc(C)o2)c1 (stereo not given)	14µM*	?	-6%	35%	-13%
O=C1C2C3C=CC(C4CC34)C2C(=O)N1/N=C/c1ccc(-c2ccc([N+](=O)[O-])cc2)o1 (stereo not given)	4%[59 µM]	-1%	-3%	27%	-12%
CCOC(=O)C1CCCN(CCC(=O)Nc2ccc(Br)cc2)C1 (stereo not given)	.	3%	5%	33%	-4%
COc1ccc(CCNC(=O)CCCCn2c(=O)c3ccccc3n(Cc3ccc(F)cc3Cl)c2=O)cc1OC	-4%[59 µM]	-14%	0%	12%	1%
N#Cc1c(N)sc(=S)c2c1CCCCC2	4.5µM*	45µM*	32%	-49%	50µM*
COC(=O)C1=C(C)N(Cc2ccc(OC)cc2)C(=O)/C1=C\c1ccco1	10µM*	40µM*	-3%	?	13µM*
CCOC(=O)c1cnc(SC)nc1Oc1cccc(NS(=O)(=O)c2ccc(F)cc2)c1	1%	8%	5%	63%	9%
CC1(C)OC(=O)C2(Cc3ccc(Br)cc3N3CCCCC32)C(=O)O1 (stereo not given)	.	56µM*	.	5%	.
